Source: PubChem (several laboratories)
The list is not random: actives were taken first. Their share in the collection is about 3.5%.
Mcl1 Noxa PPI: Mcl-1/Noxa interaction inhibition. 220,000 compounds, 1.5% hits. inhibition, % at 21.7 µM. TR-FRET Mcl-1/Noxa peptide binding, 2 h. Q07820;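 active means compounds that cut the protein-peptide binding signal by more than 50% relative to plate controls in a single-dose test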;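 further: His-tagged Mcl-1 with rhodamine Noxa BH3 peptide and terbium anti-His antibody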
Mcl-1 Bim block: inhibitors of Bim-Mcl-1 interaction, human | 190,000 compounds, 0.1% hits | Q07820 | AID 1009 | inhibition, % at 10 µM | Bead-based flow cytometry, Bim peptide-Mcl-1 binding; in the data active means inhibition above about 40%
eIF4E-4G inh: blocks eIF4E binding to eIF4G; P63073+Q04637; TR-FRET eIF4E-eIF4GI(517-606) binding, 2 h; inhibition, % at 21.7 µM; 220,000 compounds, 0.37% hits; AID 782;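 active means inhibition above about 30%, limit read from the data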
Hck Nef HTS: blocks Nef-activated human Hck kinase | inhibition, % at 20 µM | P08631 | Recombinant Hck-YEEI plus Nef, Z-Lyte FRET kinase assay | 220,000 compounds, 0.68% hits | AID 463187;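 active means Hck-Nef kinase inhibition above about 50%, limit read from the data; inactive means inhibition below that limit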
Target sequence (P08631 whole entry, looked up): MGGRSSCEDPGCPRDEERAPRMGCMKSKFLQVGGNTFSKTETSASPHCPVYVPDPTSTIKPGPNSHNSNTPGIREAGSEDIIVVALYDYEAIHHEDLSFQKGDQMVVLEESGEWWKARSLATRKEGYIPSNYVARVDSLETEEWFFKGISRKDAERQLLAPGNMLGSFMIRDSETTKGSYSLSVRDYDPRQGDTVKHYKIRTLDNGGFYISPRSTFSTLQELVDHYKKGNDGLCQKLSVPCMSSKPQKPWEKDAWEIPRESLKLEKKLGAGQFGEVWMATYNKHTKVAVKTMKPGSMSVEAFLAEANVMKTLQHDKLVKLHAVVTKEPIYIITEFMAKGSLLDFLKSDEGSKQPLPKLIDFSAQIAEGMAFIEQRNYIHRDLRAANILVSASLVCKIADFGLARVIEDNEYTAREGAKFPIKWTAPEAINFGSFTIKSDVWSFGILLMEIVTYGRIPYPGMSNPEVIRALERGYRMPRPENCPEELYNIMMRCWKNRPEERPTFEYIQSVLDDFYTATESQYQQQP
14-3-3 Bad PPI: disrupts binding of bovine 14-3-3 zeta to phospho-Bad peptide | P63103 | TR-FRET 14-3-3zeta/Dy647-pBad peptide displacement, 1 h | inhibition, % at 21.7 µM | 220,000 compounds, 0.71% hits | AID 781;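 active means inhibition above about 70%, limit read from the data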
Mcl1 Bid PPI: Mcl-1/Bid interaction inhibition | 220,000 compounds, 0.97% hits | AID 1021 | TR-FRET Mcl-1/Bid-Dy647 peptide binding, 1536-well | inhibition, % at 21.7 µM;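 active means compounds that cut the binding signal by more than half at the single screening dose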;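 further: His-tagged Mcl-1 with europium anti-His antibody binding Bid BH3 peptide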
Numbers stand for hits; i = inactive; nt = not tested or not shown; [ ] = dose if it differs, or a comment.

SMILES	Mcl1 Noxa PPI	Mcl-1 Bim block	eIF4E-4G inh	Hck Nef HTS	14-3-3 Bad PPI	Mcl1 Bid PPI
O=[N+]([O-])c1cc(/C=N/n2c(-c3ccncc3)n[nH]c2=S)ccc1Cl	65.2	i	i	i	i	i
NC(CCC(=O)O)C12CC3CC(CC(C3)C1)C2 (stereo unspecified)	i	i	i	i	i	i
S=c1[nH]nc(-c2ccccn2)n1/N=C/c1ccc(Cl)c(Cl)c1	i	nt	i	i	i	i
CCc1cc(C(=O)OC)c(NC(=O)CC2Nc3cc(C)c(C)cc3NC2=O)s1 (stereo unspecified)	i	i	i	i	i	i
C/C(=N\NC(=O)c1cccc(N/N=C(\C)c2ccco2)c1)c1ccco1	83.8	i	i	i	i	i
C/C(=C/CCC(C)C1CCC2(C)C3CCC4C(C)(C)C(=O)CCC4(C)C3=CCC12C)C(=O)O (stereo unspecified)	i	nt	i	i	i	i
NC(=O)CSc1nnc(-c2ccc(S(=O)(=O)N3CCCC3)cc2)n1Cc1ccco1	i	i	i	i	i	i
CCOC(=O)c1c(-c2ccco2)csc1NC(=O)CSc1nnc(N)s1	i	i	i	i	i	80.4
O=C(CNC(=S)N(Cc1ccccc1)Cc1ccccc1F)NCc1ccc(Cl)cc1	i	i	i	i	i	i
COc1cc(NC(=O)COC(=O)C=C(C)C)c(C)cc1[N+](=O)[O-]	i	i	i	i	i	i
CC(=O)Nc1sc(N/N=C\c2ccccc2)nc1-c1cccs1	55	i	i	i	i	i
O=C1Nc2ccccc2/C1=N\N=C\c1ccc(O)c(O)c1	65	nt	i	i	i	i
Cn1cccc1/C=C1\SC(=Nc2ccccc2)NC1=O	i	nt	i	i	i	i
Cc1cc2c(N=NC(=O)CCc3ccccc3)c(O)[nH]c2cc1Br	i	i	i	i	i	i
COC(=O)c1ccc2c(c1O)C(=O)c1ccccc1C2=O	57.6	i	i	i	i	i
S=c1[nH]nc(-c2ccco2)n1/N=C/c1cccc(Cl)c1Cl	71.7	i	i	i	i	i
CCN1CCN(CCCNC(=O)c2ccc(/C=C3/Sc4ccccc4N(Cc4ccccc4F)C3=O)cc2)CC1	i	i	i	i	80.8	i
Nc1[nH]nc2ncc3cc4ccccc4nc3c12	i	i	i	67	i	i
CSCc1ccc(C(=O)Nc2cccc(C)c2C)cc1	i	i	i	i	i	i
O=C(c1cccs1)C1CCCN(Cc2nc(Cc3ccccc3F)no2)C1 (stereo unspecified)	i	i	i	i	i	i
C/C=C/c1ccc(OCCOc2cc(C=O)ccc2OC)c(OC)c1	i	i	i	i	i	i
CCN(CC(=O)Nc1ccccc1OC)CC(=O)Nc1sccc1C#N	i	i	i	i	i	i
O=C(CNc1ccccc1Cl)N/N=C1\CCCc2ccccc21	i	i	i	i	i	i
Clc1nc(-c2cccnc2)nc2scc(-c3ccccc3)c12	i	i	i	i	i	i
Cc1ccc(Cl)cc1Nc1nc(-c2sc(NC(=O)c3cccc(Cl)c3)nc2C)cs1	i	i	i	i	89	61
SMILES	Mcl1 Noxa PPI	Mcl-1 Bim block	eIF4E-4G inh	Hck Nef HTS	14-3-3 Bad PPI	Mcl1 Bid PPI
O=C(CSc1nnc(-c2ccncc2)n1-c1ccc(F)cc1)NC(=O)NCc1ccco1	63.2	i	i	i	i	i
CCOC(=O)n1c(O)c(N=NC(N)=S)c2cc(C)ccc21	i	nt	i	i	i	i
COc1ccc(Cn2cccc(NC(=O)Nc3cccc(OC)c3)c2=O)cc1	i	nt	i	i	i	i
Cc1ccc(/C=N/NC(=O)c2ccoc2C)o1	i	i	i	i	i	i
Cc1ccc(S(=O)(=O)CCC(=O)OCc2ccc(Cl)c(Cl)c2)cc1	i	i	i	i	i	55.2
O=C(c1ccco1)N1CCN(C(c2ccccc2Cl)c2nnnn2Cc2ccco2)CC1 (stereo unspecified)	i	i	i	i	79	i
CCN1C=C(C(=O)OC)C(c2cccc(OC)c2OC)C(C(=O)OC)=C1	i	i	i	85	i	i
Cc1ccc(S(=O)(=O)N(C(=O)c2ccncc2)c2ccc(OC(=O)c3ccncc3)c3ccccc23)cc1	59.3	i	i	i	i	i
CCOC(=O)Nc1ccc(OCc2nnc3c4ccccc4c(C)nn23)cc1	i	i	i	i	i	i
C/C=C/c1ccc(OCCCn2cncn2)c(OC)c1	i	i	i	i	74	i
Cc1ccc2nc3nc(NCC4CCCO4)c(C(=O)NC4CCCCC4)cc3c(=O)n2c1 (stereo unspecified)	i	i	i	134.3	i	i
CC(C)CC(c1nnnn1Cc1ccccc1)N1CCN(C(=O)c2ccco2)CC1 (stereo unspecified)	i	i	i	i	86	i
Cc1ccc2nc(=O)c(NNc3ccccc3)cnc2c1	i	i	i	94.3	i	i
Nc1[nH]nc2nc(N3CCCC3)nc(-c3ccccc3)c12	i	i	i	i	i	i
Cc1cc(-c2n[nH]c(=S)n2/N=C/c2cc([N+](=O)[O-])ccc2Cl)n[nH]1	57.3	i	i	i	i	i
CC1=CC2=NC(=O)/C(=C\c3cc(C)n(-c4ccccc4)c3C)C(=N)N2O1	i	i	80[fluorescence artefact?]	i	i	i
Cn1c(-c2ccc(Br)cc2)cnc1NCc1cccnc1	i	i	i	i	79	i
O=C(O)CSc1nnc(-c2ccc(S(=O)(=O)N3CCCC3)cc2)n1Cc1ccco1	i	i	i	i	84.7	i
CC(=O)Nc1ccc(NC(=O)CN(c2cc(Cl)ccc2Cl)S(C)(=O)=O)cc1	i	i	i	i	i	i
O=S(=O)(Nc1ccc(-c2nc3cccnc3s2)cc1)c1cc(F)ccc1F	i	nt	i	115	i	i
CCOC(=O)c1c(CSc2ccc(C)cc2)n(C)c2cc(Br)c(O)c(CN(C)C)c12	86	i	i	i	i	i
Cc1cc(S(=O)(=O)n2ccnc2)c(Cl)cc1Cl	i	i	i	i	i	i
CC(C)(Oc1ccc(Cl)cc1)C(=O)OCC(=O)Nc1ncc(Cl)cc1Cl	i	i	i	i	87.9	i
O=C1CSC(c2cccnc2)N1c1ccc(Cl)cc1 (stereo unspecified)	i	i	i	i	i	79
O=C1CSC(c2ccc(Cl)cc2)N1c1cccnc1 (stereo unspecified)	i	nt	i	i	i	i
CCN1c2ccccc2N(C)C1(C)c1ccccc1 (stereo unspecified)	85.5	i	42.7[fluorescence artefact?]	i	i	i
COc1ccccc1N1CCN(/N=C/c2cccc(O)c2)CC1	i	i	i	i	i	i
COc1ccc(-c2oc(NC(=O)c3ccc(C)cc3)c(C#N)c2-c2ccc(OC)cc2)cc1	i	i	i	i	87[fluorescence artefact?]	i
